The full ranking holds about 39,000 sequences; the median of “fluorescence intensity (a.u.)” is about 4,300, and the highest 2% start at about 39,000. Only a selection was taken, and the highest values are over-represented in it overall.
The sequences below were run against T1, OsSMF1 (Oryza sativa, UniProt Q6ZLB0 1-436) (assay: protein-binding microarray (RPBM); PBS, 2% BSA, 51.3 ng/ul salmon testes DNA, 50 uM zinc acetate, 200 nM TF, 25 C, 1 h; high values mean tight binding). Details: protein: recombinant; tags: N-terminal polyhistidine and DsRed monomer fusion (pET32a); chain copies: 2; label: CyDye5-dUTP incorporated in the synthesized complementary strand; 3' TTTTT single-stranded linker to array surface; dsDNA, one strand shown.
T1 sequence: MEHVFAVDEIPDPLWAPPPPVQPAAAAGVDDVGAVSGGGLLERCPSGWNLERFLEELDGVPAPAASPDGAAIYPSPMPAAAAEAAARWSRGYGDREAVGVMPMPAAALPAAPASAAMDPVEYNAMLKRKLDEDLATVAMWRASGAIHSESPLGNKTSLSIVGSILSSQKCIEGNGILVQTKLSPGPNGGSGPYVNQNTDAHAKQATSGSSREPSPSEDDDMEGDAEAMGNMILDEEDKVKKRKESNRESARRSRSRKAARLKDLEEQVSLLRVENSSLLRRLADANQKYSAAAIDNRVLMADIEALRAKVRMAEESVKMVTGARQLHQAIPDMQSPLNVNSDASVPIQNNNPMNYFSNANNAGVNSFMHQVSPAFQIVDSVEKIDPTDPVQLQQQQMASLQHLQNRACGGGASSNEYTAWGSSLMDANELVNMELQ
How it was run: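 An Axon 4000B scanner gave the binding signal as per-feature fluorescence intensity in arbitrary units. This followed washing of a custom Agilent array that had been incubated for 1 h at 25 °C with 200 nM protein in PBS, 2% BSA, salmon testes DNA and 50 µM zinc acetate. The proteins were transcription factors fused at the N-terminus to polyhistidine and DsRed, expressed in E. coli BL21-CodonPlus and purified on Ni–NTA.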

| Sequence | binding signal |
| --- | --- |
| CCACATCGGATGCCACGTCAGCCCTAGCCACATCAGCGCACGGAGTCACCTAGTGCAG | 38500 fluorescence intensity (a.u.) |
| TTCCCGGTCTCTTATTATCCATATCATAAGTAAATTAGTTCGGAGTCACCTAGTGCAG | 7670 fluorescence intensity (a.u.) |
| CTTGAAGGAAAACAAGTATAAGGTTCATCCTCATCATCACCGGAGTCACCTAGTGCAG | 3270 fluorescence intensity (a.u.) |
| CCAGGCACCGACCTGTAGTTGCATCAGCAAACCATGGCTGCGGAGTCACCTAGTGCAG | 4690 fluorescence intensity (a.u.) |
| TAGGTCTTCGTCCCACGTGGCATTGACGTGGCGCTTACGCCGGAGTCACCTAGTGCAG | 30000 fluorescence intensity (a.u.) |
| CACCCGCCGCTGCTCTGCCTACTCGCCGGCCACCTCCTCACGGAGTCACCTAGTGCAG | 3720 fluorescence intensity (a.u.) |
| ACTCCGGTTTTATCCGACGTGGCAGCTGACTCAGCATGGGCGGAGTCACCTAGTGCAG | 44300 fluorescence intensity (a.u.) |
| GGGCCCCGCAGGCGCAGGCGCAGCGGTACGCCGTCGTCGGCGGAGTCACCTAGTGCAG | 54200 fluorescence intensity (a.u.) |
| GATATGATTATTTATTTCTTTAAATGAAAATCATGTGTAACGGAGTCACCTAGTGCAG | 32500 fluorescence intensity (a.u.) |
| CTAGTTCGCCTTCCACGTACGCACTTGGCGTCGTATCTGCCGGAGTCACCTAGTGCAG | 6440 fluorescence intensity (a.u.) |
| CGTGATCAATTCGCCTCATGCTGGCGTGACGCGGACCGAGCGGAGTCACCTAGTGCAG | 6720 fluorescence intensity (a.u.) |
| TCTGACTGCCTCCGTCACTCCGTGCCTCGTTGGGAGCAGCCGGAGTCACCTAGTGCAG | 5300 fluorescence intensity (a.u.) |
| CAAAGGAACACATCTGGGTCATCAGACAACTCAATAGAGTCGGAGTCACCTAGTGCAG | 43000 fluorescence intensity (a.u.) |
| CGAGGTTGCCCCTCCCCTCTCCTACGTGGTCGTGCCCCAACGGAGTCACCTAGTGCAG | 5410 fluorescence intensity (a.u.) |
| GGCATGGGTATGGGTCATCACTACCCATGCCCGCTTTGCCCGGAGTCACCTAGTGCAG | 4410 fluorescence intensity (a.u.) |
| TTGCTGCAAATGACGTCGACATGTGCGTGGCATACCATGGCGGAGTCACCTAGTGCAG | 15000 fluorescence intensity (a.u.) |
| CCAGTTTTGTCCACGTGGCAGCTGACTCACGGTGGGACCCCGGAGTCACCTAGTGCAG | 29200 fluorescence intensity (a.u.) |
| GATAATTAAGCTGATAGCGAGACATAACAAGCTCTGTTCTCGGAGTCACCTAGTGCAG | 49600 fluorescence intensity (a.u.) |
| TCCTTCTTCCTTGGCCTCTTCCTAATGACAAGCCCTTGCGCGGAGTCACCTAGTGCAG | 3610 fluorescence intensity (a.u.) |
| GTCCTCATCCTAGGTAAAATAACCACGTCATCTCACAGGTCGGAGTCACCTAGTGCAG | 20700 fluorescence intensity (a.u.) |
| GGCTTAAGTCAAGCTAATTTTAGATATTTATTATTTTGTGCGGAGTCACCTAGTGCAG | 3900 fluorescence intensity (a.u.) |
| GTTATATCTCACGTGTCAAAATTCCTATGATTTTCAGTAACGGAGTCACCTAGTGCAG | 4700 fluorescence intensity (a.u.) |
| ATCGCCCCGCTGACCGCCTCCTCCCGCGGCTGTCCGAGCGCGGAGTCACCTAGTGCAG | 41300 fluorescence intensity (a.u.) |

| Sequence | binding signal |
| --- | --- |
| CACATCGTTGCCAATGTTGCCACGTACCAAGGTCATATGGCGGAGTCACCTAGTGCAG | 9400 fluorescence intensity (a.u.) |
| TGGCGGTTTGGAAGGCGGTTTTGGCTGACGTGGCGTCTACCGGAGTCACCTAGTGCAG | 43800 fluorescence intensity (a.u.) |
| TAAATTTCAAATTCGTGCCACATAGGTCCTTTTCCTCACACGGAGTCACCTAGTGCAG | 4670 fluorescence intensity (a.u.) |
| TTTCCTTGGAGAATCCAGATCAGCTTCCTAATCACCCTCACGGAGTCACCTAGTGCAG | 4040 fluorescence intensity (a.u.) |
| AAGCGATGGAAGCAGCAGACGTGTCGCACGGGAATTTGAGCGGAGTCACCTAGTGCAG | 5240 fluorescence intensity (a.u.) |
| CCGGATGACATGATGACACCGCTACCCATTAAGTTTCGTCCGGAGTCACCTAGTGCAG | 4050 fluorescence intensity (a.u.) |
| TTGTTGAAGCAGTTTAATGTTAATAGTATACTAACATTAACGGAGTCACCTAGTGCAG | 28600 fluorescence intensity (a.u.) |
| GCATGTAGCTATGCAGCCATCCACGTCACTCCTTGCGTACCGGAGTCACCTAGTGCAG | 31800 fluorescence intensity (a.u.) |
| CAATTCTACAATATGCCACTGAGTTTACCAAGTTATACAACGGAGTCACCTAGTGCAG | 4020 fluorescence intensity (a.u.) |
| ACATGTGGGTCCTGTTGACATGTAGGTGCCACCTTGGCATCGGAGTCACCTAGTGCAG | 4440 fluorescence intensity (a.u.) |
| GGAAGAAGGCCGCCGACGCACAACAGAGGCGGCGGCGGGGCGGAGTCACCTAGTGCAG | 3510 fluorescence intensity (a.u.) |
| CACTGTCCATCCATGGTGGTGGTCAGACAACCCCAGCACACGGAGTCACCTAGTGCAG | 3990 fluorescence intensity (a.u.) |
| GACCATAAGTGTCCACGTATGCAAAACTCGACCTCCGTTTCGGAGTCACCTAGTGCAG | 13800 fluorescence intensity (a.u.) |
| CCCAGCACCCTACTACACCAACATACTCCTACGTGGAGCACGGAGTCACCTAGTGCAG | 6040 fluorescence intensity (a.u.) |
| TTCAGGTGATGAGTCAATGGAGGAGGATGTCATGGAGATTCGGAGTCACCTAGTGCAG | 4750 fluorescence intensity (a.u.) |
| TTCTGATTAGGCTGCCACATTGGCGGCACGTGTGATAGCTCGGAGTCACCTAGTGCAG | 45900 fluorescence intensity (a.u.) |
| GCAAACAAAATATACCTGCCAAGTCAACTTCACGGCCGGACGGAGTCACCTAGTGCAG | 4280 fluorescence intensity (a.u.) |
| AACTATAGATCCAAGTGAGGAAGCTATATTCCCAAATTTTCGGAGTCACCTAGTGCAG | 46000 fluorescence intensity (a.u.) |
| GATGTACTCGAGTATCTTCCCCTTCCTAGTTCCTTCCCTTCGGAGTCACCTAGTGCAG | 13900 fluorescence intensity (a.u.) |
| GGATGATGTGACTTAATAACAGAAGAGAGAAATAATATTACGGAGTCACCTAGTGCAG | 40600 fluorescence intensity (a.u.) |
| TCTGTACCAAACTCAATTTTAGAATTCAGAGATCCAATAACGGAGTCACCTAGTGCAG | 40000 fluorescence intensity (a.u.) |
| CGGGAGGGGAGGGGAATGGATGTGGGGAGGAGAGAGACTGCGGAGTCACCTAGTGCAG | 4600 fluorescence intensity (a.u.) |
| GAATAATTTATTAAATAATTTATAAATCCTGAAACGAAAACGGAGTCACCTAGTGCAG | 3520 fluorescence intensity (a.u.) |

Reference: article PMC7819943, “Rice protein-binding microarrays: a tool to detect cis-acting elements near promoter regions in rice”
